Experimental data published in PubChem BioAssay (NCATS).
A number with no mark means an inactive call. Activity calls are given as the source filed them. No rule for the calls is given here.

system: HIV-1 nucleocapsid protein NCp7 (binding to TG oligonucleotide); assay: HIV Nucleocapsid (AID 346); details: HIV-1 NC / fluorescein-TGTGTGTG probe, fluorescence polarization;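 also: potency is for inhibitors that block NC binding and lower polarization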
Method in brief: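 NCp7 100 nM + fluorescein TG4xF 10 nM; Hepes pH 7.5/250mM NaCl/1uM ZnCl2/0.004% PEG 20000; 1 hr RT; FP, 45 s exposure; oligo-only wells as negative control.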
Potency is read from the fitted curve at half-maximal effect.

| SMILES | Potency |
| --- | --- |
| COc1ccc(-c2nc3cnc(Nc4ccccc4)nc3n(CCC#N)c2=O)cc1 | 2.04 µM (active) |
| CN(C)C(=O)c1ccc(-c2ccc3ncnc(N(C)C)c3c2)cc1 | > 20 µM |
| c1ccc(CNc2ncncc2-c2ccoc2)cc1 | > 20 µM |
| CNc1nc(-c2cccnc2)nc2ccccc12 | > 20 µM |
| CN(C)C(=O)c1ccc(-c2nc(N(C)Cc3ccco3)c3ccccc3n2)cc1 | > 20 µM |
| COc1ccccc1CN1CCCC2(CCN(S(C)(=O)=O)CC2)C1 | > 20 µM |
| Cc1cccc(CNc2nc(-c3cccc(NS(C)(=O)=O)c3)nc3ccccc23)c1 | > 20 µM |
| COc1cccc(Cn2c(=O)cnc3cnc(Oc4cccc(Cl)c4)nc32)c1 | > 20 µM |
| CN(C)C(=O)c1ccc(-c2cncnc2Nc2ccccc2)cc1 | > 20 µM |
| COc1ccccc1CNc1ncncc1-c1cccc(C#N)c1 | > 20 µM |
| CC(=O)NCCNc1nc(-c2cccc(NS(C)(=O)=O)c2)nc2ccccc12 | > 20 µM |
| CN(C)c1ncc2nc(-c3ccc(F)cc3)c(=O)n(CCC#N)c2n1 | > 4 µM |
| CCNc1ncc2nc(-c3ccc(OC)cc3)c(=O)n(Cc3ccc(F)cc3)c2n1 | > 20 µM |
| CC(C)NC(=O)N1CC2(CCN(C(=O)c3cccn3C)CC2)C1 | > 20 µM |
| COCCn1c(=O)c(CCc2ccccc2)nc2cnc(OC)nc21 | > 20 µM |
| Cc1cccc(CNc2cc(-c3cccnc3)ncn2)c1 | > 20 µM |
| CN(C)Cc1ccccc1-c1nccc(N(C)Cc2ccco2)n1 | > 20 µM |
| Cc1cnc(CNc2ncnc3ccc(-c4ccc5c(c4)OCO5)cc23)cn1 | > 20 µM |
| COc1ccc(CNc2ccnc(-c3ccc4c(c3)OCO4)n2)c(OC)c1 | > 20 µM |
| COc1ncc2nc(CCc3ccccc3)c(=O)n(Cc3ccc(F)cc3)c2n1 | > 20 µM |

| SMILES | Potency |
| --- | --- |
| Cc1cnc(CNc2ccnc(-c3ccc(C(=O)N(C)C)cc3)n2)cn1 | > 20 µM |
| CCNc1ncc2nc(-c3ccccc3)c(=O)n(C3CC3)c2n1 | > 20 µM |
| CS(=O)(=O)Nc1cccc(-c2nc(N3CCOCC3)c3ccccc3n2)c1 | > 20 µM |
| c1cncc(-c2ccc3ncnc(N4CCNCC4)c3c2)c1 | > 20 µM |
| COc1ccc2[nH]cc(CCNc3ncncc3-c3cccc(C#N)c3)c2c1 | > 20 µM |
| N#Cc1cccc(-c2cncnc2NCc2cccs2)c1 | > 20 µM |
| COc1cccc(-c2cncnc2NCc2cnc(C)cn2)c1 | > 20 µM |
| COc1ccc(-n2c(=O)c(-c3cccs3)nc3cnc(Nc4ccccc4)nc32)cc1 | 4.01 µM (active) |
| COCCn1c(=O)cnc2cnc(Nc3ccccc3)nc21 | > 4 µM |
| COc1ccc(-c2nc3cnc(OC)nc3n(CCC#N)c2=O)cc1 | > 20 µM |
| Cc1cccc(CNc2ncnc3ccc(-c4c(C)noc4C)cc23)c1 | > 20 µM |
| COC(=O)N1CCC2(CCN(Cc3nccs3)CC2)CC1 | > 20 µM |
| CNc1nc(-c2ccc(C(=O)N(C)C)cc2)nc2ccccc12 | > 20 µM |
| CN(C)c1ccc(-c2cncnc2Nc2ccc(F)cc2)cc1 | > 20 µM |
| COc1cccc(-c2cncnc2NCCc2cnc[nH]2)c1 | > 20 µM |
| COCCNc1nc(-c2cccc(NS(C)(=O)=O)c2)nc2ccccc12 | > 20 µM |
| COc1ccccc1CNc1ccnc(-c2ccccc2C(F)(F)F)n1 | > 20 µM |
| N#Cc1ccc(CN2CCCC3(CCN(S(=O)(=O)c4ccccc4)CC3)C2)cc1 | > 20 µM |
| COc1ccc(-c2nc3cnc(N(C)C)nc3n(Cc3cccs3)c2=O)cc1 | > 20 µM |
